Data: the supplement of paper PMC11001985
Values without a mark were called inactive.

These targets were tested with C#CCNC(=O)CCSSCCC(=O)NCCc1ccc(C=O)c(C=O)c1 (assay: lysine labeling ratio R10:1 (500 µM / 50 µM probe), SILAC-ABPP in living cells; higher = lower intrinsic lysine reactivity toward the probe, active = 2 or less). Conditions: HeLa; probe concentrations 500 vs 50 µM.
Method in brief: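 An alkyne-tagged lysine probe with a disulfide linker labelled living HeLa cells in PBS at room temperature at either 50 µM or 500 µM, using SILAC light and heavy cells in forward and reverse label swaps. Lysates were mixed, clicked to biotin-azide, trypsin-digested, enriched on neutravidin, DTT-released, alkylated and measured by LC-MS/MS on a TIMS-TOF Pro. Each lysine's R is the filtered median high-probe/low-probe MS1 peptide ratio, combined as the median over forward and reverse replicates, with 20 as the upper limit.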

UniProt Q15149, sequence (Q15149 whole entry): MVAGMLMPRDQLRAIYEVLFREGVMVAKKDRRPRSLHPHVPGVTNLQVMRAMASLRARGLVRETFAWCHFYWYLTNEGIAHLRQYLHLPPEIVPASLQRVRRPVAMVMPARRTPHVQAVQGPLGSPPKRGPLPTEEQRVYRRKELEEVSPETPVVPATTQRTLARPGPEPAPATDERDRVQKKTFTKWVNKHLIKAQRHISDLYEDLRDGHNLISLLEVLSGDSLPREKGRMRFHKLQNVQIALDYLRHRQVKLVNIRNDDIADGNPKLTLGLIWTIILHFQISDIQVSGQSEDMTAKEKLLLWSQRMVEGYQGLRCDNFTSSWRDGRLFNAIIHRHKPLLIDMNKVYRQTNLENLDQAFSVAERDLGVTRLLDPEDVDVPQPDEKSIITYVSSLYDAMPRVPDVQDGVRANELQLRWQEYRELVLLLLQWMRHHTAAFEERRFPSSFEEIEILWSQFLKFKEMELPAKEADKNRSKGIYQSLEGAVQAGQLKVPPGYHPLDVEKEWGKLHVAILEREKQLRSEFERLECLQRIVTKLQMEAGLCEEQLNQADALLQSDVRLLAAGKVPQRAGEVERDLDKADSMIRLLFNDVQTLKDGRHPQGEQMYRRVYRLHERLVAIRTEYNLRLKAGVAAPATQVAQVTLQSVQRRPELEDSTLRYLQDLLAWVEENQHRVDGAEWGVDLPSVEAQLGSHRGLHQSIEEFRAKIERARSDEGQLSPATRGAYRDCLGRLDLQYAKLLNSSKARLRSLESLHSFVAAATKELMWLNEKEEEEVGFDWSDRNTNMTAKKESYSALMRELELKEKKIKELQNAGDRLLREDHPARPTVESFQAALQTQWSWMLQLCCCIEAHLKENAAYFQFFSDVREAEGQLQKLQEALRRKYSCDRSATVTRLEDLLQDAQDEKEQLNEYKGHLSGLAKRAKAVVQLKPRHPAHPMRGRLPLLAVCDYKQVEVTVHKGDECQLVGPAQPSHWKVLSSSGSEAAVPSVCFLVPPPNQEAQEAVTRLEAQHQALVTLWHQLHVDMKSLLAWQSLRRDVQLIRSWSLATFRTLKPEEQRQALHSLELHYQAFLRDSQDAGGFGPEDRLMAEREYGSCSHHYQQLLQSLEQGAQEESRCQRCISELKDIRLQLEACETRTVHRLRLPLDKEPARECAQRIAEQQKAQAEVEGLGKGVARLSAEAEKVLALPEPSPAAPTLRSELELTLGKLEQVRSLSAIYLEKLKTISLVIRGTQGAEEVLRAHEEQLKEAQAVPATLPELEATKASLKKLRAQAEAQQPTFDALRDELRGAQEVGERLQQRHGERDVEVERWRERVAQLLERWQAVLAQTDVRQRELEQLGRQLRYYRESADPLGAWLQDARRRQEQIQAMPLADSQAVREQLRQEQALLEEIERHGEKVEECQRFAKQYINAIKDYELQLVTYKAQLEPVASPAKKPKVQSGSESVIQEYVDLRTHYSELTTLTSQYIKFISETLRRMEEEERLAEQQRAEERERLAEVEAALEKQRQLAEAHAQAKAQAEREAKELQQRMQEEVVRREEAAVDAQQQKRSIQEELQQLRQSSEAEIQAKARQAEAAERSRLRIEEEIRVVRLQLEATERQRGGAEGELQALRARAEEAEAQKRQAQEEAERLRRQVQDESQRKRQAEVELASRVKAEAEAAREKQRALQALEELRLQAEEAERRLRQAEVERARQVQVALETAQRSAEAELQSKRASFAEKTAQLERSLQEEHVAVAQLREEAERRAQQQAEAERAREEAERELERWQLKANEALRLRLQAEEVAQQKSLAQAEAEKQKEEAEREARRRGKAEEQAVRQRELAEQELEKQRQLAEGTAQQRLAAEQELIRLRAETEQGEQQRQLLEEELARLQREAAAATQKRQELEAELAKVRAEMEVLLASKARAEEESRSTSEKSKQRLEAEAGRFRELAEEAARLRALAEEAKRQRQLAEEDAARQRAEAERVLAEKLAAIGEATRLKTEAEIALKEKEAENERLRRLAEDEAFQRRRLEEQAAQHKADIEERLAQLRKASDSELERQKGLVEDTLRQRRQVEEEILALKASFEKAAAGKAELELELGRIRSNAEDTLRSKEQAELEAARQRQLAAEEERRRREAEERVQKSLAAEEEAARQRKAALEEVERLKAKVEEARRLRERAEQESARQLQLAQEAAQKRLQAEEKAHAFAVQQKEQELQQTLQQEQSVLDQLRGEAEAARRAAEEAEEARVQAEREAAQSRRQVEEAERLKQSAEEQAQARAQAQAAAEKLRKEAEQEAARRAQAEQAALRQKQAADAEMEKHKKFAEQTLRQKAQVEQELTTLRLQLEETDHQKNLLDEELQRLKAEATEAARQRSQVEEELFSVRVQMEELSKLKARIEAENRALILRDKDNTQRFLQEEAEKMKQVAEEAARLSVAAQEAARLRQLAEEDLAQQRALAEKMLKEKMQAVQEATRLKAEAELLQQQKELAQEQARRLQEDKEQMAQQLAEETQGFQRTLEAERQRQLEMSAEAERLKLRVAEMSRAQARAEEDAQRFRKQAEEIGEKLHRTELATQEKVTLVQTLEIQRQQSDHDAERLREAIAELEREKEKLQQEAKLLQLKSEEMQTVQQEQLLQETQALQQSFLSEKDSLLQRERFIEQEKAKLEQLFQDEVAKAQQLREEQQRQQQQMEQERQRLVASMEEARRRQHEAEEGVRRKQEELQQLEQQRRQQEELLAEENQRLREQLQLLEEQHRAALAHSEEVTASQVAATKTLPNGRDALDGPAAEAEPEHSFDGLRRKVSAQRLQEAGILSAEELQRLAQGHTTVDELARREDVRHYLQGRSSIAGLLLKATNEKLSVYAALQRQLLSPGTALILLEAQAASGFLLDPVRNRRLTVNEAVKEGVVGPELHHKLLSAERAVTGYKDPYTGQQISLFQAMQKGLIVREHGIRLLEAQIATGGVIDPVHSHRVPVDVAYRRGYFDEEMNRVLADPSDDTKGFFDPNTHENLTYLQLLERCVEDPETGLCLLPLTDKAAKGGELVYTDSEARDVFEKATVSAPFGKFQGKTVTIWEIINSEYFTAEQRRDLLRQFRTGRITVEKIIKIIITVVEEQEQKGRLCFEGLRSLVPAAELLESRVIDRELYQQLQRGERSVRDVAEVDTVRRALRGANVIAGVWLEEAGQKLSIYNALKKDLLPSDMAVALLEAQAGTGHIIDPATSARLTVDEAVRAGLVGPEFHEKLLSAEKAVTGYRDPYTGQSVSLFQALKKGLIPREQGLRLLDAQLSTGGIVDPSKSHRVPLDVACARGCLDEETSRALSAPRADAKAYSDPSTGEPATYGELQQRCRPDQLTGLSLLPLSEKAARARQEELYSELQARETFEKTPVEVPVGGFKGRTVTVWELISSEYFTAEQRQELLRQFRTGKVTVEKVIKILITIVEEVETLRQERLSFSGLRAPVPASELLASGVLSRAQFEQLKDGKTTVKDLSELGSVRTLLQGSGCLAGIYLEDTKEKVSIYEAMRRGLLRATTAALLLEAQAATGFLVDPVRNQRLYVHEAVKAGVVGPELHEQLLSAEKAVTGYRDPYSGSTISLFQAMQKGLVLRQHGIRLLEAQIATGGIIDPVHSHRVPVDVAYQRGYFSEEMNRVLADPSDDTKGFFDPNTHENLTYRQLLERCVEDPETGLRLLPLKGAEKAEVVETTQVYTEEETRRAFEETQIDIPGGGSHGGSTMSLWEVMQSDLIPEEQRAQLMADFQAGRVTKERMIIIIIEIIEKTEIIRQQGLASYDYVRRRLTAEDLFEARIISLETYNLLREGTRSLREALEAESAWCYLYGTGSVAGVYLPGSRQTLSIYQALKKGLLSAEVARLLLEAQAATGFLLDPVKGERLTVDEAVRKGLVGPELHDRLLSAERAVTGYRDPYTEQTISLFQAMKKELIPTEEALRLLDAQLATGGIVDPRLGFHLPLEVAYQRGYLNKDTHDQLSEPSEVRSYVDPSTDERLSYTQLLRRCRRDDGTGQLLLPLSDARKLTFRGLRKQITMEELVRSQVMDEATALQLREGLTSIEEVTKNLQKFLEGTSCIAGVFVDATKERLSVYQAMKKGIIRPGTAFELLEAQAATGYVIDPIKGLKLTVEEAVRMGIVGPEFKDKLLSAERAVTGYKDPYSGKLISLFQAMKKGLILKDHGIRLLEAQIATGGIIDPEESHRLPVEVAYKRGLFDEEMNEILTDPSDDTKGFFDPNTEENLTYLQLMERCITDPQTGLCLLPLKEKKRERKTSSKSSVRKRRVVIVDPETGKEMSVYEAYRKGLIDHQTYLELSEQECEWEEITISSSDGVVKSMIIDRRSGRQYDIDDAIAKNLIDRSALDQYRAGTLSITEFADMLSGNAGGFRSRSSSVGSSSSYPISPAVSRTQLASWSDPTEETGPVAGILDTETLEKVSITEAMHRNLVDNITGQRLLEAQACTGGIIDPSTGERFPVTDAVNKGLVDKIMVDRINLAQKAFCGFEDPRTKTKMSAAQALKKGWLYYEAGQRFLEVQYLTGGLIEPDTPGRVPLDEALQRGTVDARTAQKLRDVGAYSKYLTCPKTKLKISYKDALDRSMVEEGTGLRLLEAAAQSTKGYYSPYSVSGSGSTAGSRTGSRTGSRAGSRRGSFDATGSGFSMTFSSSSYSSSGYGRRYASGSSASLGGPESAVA
UniProt P42785, sequence (P42785 whole entry): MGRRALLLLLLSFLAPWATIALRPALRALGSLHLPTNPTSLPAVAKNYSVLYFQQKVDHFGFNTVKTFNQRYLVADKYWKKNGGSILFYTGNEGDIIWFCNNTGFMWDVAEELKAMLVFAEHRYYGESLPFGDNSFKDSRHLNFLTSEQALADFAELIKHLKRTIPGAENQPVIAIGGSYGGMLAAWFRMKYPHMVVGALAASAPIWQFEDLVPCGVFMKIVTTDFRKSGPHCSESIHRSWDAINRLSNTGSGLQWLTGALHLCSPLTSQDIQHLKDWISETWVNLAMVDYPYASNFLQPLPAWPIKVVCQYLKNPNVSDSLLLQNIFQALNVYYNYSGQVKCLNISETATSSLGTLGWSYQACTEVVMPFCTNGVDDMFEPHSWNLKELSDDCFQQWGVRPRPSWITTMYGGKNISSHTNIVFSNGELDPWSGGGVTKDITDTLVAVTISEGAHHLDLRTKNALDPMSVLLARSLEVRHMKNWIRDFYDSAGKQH

Target | lysine labeling ratio R10:1
ROR2 (lysine site: K113) (UniProt Q01974) | 6.49
FSCN1 (lysine site: K399) (UniProt Q16658) | 3.81
FZD6 (lysine site: K149) (UniProt O60353) | 0.883 (active)
RPL4 (lysine site: K259) (UniProt P36578) | 1.88 (active)
UniProt P16144 (lysine site: K392) | 0.94 (active)
TMEM30A (lysine site: K155) (UniProt Q9NV96) | 2.09
CD44 (lysine site: K158) (UniProt P16070) | 4.38
CAPZB (lysine site: K223) (UniProt P47756) | 2.76
ATP1B1 (lysine site: K113) (UniProt P05026) | 1.86 (active)
UniProt Q12891 (lysine site: K148) | 1.46 (active)
ANXA7 (lysine site: K268) (UniProt P20073) | 2.89
APOB (lysine site: K1642) (UniProt P04114) | 2.17
IGSF3 (lysine site: K884) (UniProt O75054) | 4.12
ATP6V0D1 (lysine site: K288) (UniProt P61421) | 1.76 (active)
UniProt P46781 (lysine site: K11) | 4.03
MCAM (lysine site: K153) (UniProt P43121) | 4.14
RPL4 (lysine site: K294) (UniProt P36578) | 3.4
PTK7 (lysine site: K636) (UniProt Q13308) | 11
GPC1 (lysine site: K338) (UniProt P35052) | 7.36
IGSF3 (lysine site: K373) (UniProt O75054) | 3.12

Target | lysine labeling ratio R10:1
EGFR (lysine site: K133) (UniProt P00533) | 1.08 (active)
UniProt Q9NYU2 (lysine site: K362) | 3.31
PRCP (lysine site: K228) (UniProt P42785) | 2.59
XRCC5 (lysine site: K265) (UniProt P13010) | 3.42
UniProt P26639 (lysine site: K549) | 0.996 (active)
ANXA2 (lysine site: K279) (UniProt P07355) | 5.78
RUVBL1 (lysine site: K182) (UniProt Q9Y265) | 0.748 (active)
HNRNPU (lysine site: K265) (UniProt Q00839) | 2.4
FAT1 (lysine site: K2562) (UniProt Q14517) | 1.58 (active)
LRPAP1 (lysine site: K340) (UniProt P30533) | 1.47 (active)
PA2G4 (lysine site: K287) (UniProt Q9UQ80) | 0.997 (active)
UniProt Q15149 (lysine site: K1401) | 3.7
CACNA2D1 (lysine site: K649) (UniProt P54289) | 10.1
UniProt O95084 (lysine site: K270) | 2.67
FBL (lysine site: K131) (UniProt P22087) | 2.15
CCT5 (lysine site: K214) (UniProt P48643) | 1.21 (active)
UniProt Q15149 (lysine site: K1528) | 1.47 (active)
UniProt P52803 (lysine site: K166) | 0.58 (active)
UniProt Q16363 (lysine site: K682) | 1.54 (active)
ALCAM (lysine site: K75) (UniProt Q13740) | 9.89
